Common to all, as to parameters: scale not given: direction of the effect not stated beside the values
In test [1] the target is Protein translocase subunit SecA (Escherichia coli (strain K12)) (UniProt P10408). Kind of test: Assay to Identify E. coli SecA ATPase Inhibitors. It is filed as functional. The following applies: 30 µM.
For test [2], the target named is T1, Ubiquitin-activating enzyme e1, putative (Leishmania donovani (strain BPK282A1)) (UniProt E9BSI1).
T1 sequence (whole entry): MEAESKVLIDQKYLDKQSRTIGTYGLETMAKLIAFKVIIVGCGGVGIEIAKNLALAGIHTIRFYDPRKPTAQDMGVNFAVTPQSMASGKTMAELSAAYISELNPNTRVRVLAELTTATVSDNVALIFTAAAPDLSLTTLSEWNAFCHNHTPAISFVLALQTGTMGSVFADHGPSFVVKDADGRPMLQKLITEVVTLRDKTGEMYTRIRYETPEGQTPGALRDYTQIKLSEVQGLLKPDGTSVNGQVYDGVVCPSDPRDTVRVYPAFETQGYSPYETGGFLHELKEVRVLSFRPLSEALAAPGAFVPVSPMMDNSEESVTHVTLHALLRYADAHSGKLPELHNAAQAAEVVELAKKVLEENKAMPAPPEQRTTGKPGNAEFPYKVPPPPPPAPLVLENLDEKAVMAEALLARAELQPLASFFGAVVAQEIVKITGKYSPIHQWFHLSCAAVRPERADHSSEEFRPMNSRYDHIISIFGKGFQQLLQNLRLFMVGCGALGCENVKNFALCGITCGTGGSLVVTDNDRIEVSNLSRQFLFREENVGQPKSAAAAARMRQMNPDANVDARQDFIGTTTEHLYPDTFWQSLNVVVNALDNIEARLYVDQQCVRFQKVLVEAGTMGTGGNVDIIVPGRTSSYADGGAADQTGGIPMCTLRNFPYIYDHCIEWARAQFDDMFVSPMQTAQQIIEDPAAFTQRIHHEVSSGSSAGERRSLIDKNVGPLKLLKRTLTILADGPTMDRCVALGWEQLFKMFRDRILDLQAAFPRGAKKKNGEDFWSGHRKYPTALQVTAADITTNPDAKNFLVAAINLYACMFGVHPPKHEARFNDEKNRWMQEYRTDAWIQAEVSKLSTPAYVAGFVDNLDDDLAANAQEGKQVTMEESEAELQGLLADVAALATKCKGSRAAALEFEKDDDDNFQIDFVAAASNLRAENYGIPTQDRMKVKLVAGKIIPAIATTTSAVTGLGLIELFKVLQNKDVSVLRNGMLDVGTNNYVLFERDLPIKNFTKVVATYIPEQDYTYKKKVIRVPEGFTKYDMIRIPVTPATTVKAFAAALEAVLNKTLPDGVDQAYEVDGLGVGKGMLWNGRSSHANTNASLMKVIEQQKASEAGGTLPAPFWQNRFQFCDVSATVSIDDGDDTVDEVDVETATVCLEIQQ
Kind of test: Leishmania donovani Ubiquitin Activating Enzyme (LdE1). It is filed as functional. The following applies: 30 µM.

For test [3], the target named is AMP-activated protein kinase, AMPK (Homo sapiens) (UniProt P54646+O43741+P54619+Q9UGJ0+Q9Y478+Q13131+Q9UGI9). As to the kind of experiment: AMP-dependent Kinase enzyme assay. An in vitro enzyme assay that detects ADP turnover that is directly proportional to AMPK activity. This uses naive AMPK that is activated during the assay with MK-8722. Particulars: 30 µM. It is filed as functional.

The target in test [4] is Sialic acid-binding Ig-like lectin 9 (Homo sapiens) (UniProt Q9Y336). As to the kind of experiment: Hs-Siglec9 ALPHAscreen SOP 20170721. The following applies: 10 µM. (In general: Alpha assays give light when donor and acceptor beads are brought close together.)
Another test has as its system Trypanosoma cruzi. Kind of test: Trypanosoma cruzi phosphomannomutase and mannose-1-phosphate guanylyltransferase assay. It is filed as functional. The following applies: 10 µM.
The target of test [5] is T2, Arginase-2, mitochondrial (Homo sapiens) (UniProt P78540).
T2 sequence (whole entry): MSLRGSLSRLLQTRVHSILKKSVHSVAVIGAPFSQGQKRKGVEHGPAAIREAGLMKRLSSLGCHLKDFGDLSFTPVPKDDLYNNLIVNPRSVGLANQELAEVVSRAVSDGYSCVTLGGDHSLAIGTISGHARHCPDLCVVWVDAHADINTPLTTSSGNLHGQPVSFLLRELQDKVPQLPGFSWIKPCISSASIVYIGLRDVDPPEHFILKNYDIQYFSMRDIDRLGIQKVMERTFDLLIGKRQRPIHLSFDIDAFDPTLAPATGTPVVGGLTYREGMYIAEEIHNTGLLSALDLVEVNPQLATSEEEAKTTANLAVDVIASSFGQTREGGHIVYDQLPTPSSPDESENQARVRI
As to the kind of experiment: in vitro enzyme assay to detect the production of urea directly proportional to the activity of Arginase II. Note: in the data most compounds retested in dose-response had high values. It is filed as functional. Particulars: 33.3 µM.

Test [6] concerns the target T3, Proteasome subunit beta (Trypanosoma cruzi) (UniProt O96673).
T3 sequence (whole entry): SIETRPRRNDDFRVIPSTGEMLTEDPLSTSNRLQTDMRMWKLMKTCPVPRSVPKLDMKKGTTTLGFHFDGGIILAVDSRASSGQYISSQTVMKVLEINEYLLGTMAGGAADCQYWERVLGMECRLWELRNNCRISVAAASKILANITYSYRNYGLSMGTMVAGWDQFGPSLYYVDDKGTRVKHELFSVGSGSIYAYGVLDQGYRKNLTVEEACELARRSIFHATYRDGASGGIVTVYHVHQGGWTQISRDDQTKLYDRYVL
As to the kind of experiment: Trypanosoma cruzi proteasome chymotrypsin-like activity (TcProtChymo) assay. Note: in the data most compounds retested in dose-response had high values. It is filed as functional. The following applies: 9.37 µM.

A further test is filed under the species Homo sapiens. As to the kind of experiment: To identify inhibition of the IFN signalling (Jak-Stat) pathway via expression of an eGFP reporter gene under the control of an IFN-stimulated response element (ISRE) containing MxA promoter. Particulars: 30 µM. It is filed as functional. A general note: A reporter such as luciferase makes a cellular process visible.

Test [7] addresses T4, Tyrosyl-tRNA synthetase, putative (Trypanosoma cruzi (strain CL Brener)) (UniProt Q4DSP6).
T4 sequence (whole entry): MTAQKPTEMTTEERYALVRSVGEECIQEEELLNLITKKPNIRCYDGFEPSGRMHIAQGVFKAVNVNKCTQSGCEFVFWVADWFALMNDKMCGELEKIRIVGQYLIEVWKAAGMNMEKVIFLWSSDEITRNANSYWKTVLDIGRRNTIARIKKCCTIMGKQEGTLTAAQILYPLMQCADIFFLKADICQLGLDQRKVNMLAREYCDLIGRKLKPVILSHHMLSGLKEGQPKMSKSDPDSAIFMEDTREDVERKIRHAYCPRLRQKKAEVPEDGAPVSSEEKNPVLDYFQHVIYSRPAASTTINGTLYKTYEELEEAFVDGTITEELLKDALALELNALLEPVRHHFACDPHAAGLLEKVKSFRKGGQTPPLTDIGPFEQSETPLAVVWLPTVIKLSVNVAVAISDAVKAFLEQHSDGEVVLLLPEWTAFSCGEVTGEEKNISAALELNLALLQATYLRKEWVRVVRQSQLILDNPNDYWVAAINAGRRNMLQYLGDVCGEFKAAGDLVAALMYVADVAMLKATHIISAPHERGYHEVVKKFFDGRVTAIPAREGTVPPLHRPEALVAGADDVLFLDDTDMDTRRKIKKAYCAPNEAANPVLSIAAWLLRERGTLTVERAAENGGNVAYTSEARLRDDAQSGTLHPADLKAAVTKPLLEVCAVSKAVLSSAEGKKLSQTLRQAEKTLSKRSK
Kind of test: Trypanosoma cruzi tyrosyl tRNA synthetase (TcYRS) _High Tyrosine SOP. Note: in the data most compounds retested in dose-response had high values. Particulars: 30 µM. It is filed as functional.

The target in test [8] is T4, Tyrosyl-tRNA synthetase, putative (Trypanosoma cruzi (strain CL Brener)). Kind of test: Trypanosoma cruzi tyrosyl tRNA synthetase (TcYRS) SOP. It is filed as functional. Particulars: 30 µM.
Test [9] concerns the target Chromo domain-containing protein 1 (Saccharomyces cerevisiae (strain ATCC 204508 / S288c) (Baker's yeast)) (UniProt P32657). As to the kind of experiment: ScCHD-1 Enzyme Inhibition Assay. Note: in the data most compounds retested in dose-response had high values. The following applies: 30 µM. It is filed as functional.

SMILES strings stand for the structures. For part of these data: Potency and affinity values are given separately.

Sialic acid-binding Ig-like lectin 9 (Homo sapiens), sequence (Q9Y336 whole entry): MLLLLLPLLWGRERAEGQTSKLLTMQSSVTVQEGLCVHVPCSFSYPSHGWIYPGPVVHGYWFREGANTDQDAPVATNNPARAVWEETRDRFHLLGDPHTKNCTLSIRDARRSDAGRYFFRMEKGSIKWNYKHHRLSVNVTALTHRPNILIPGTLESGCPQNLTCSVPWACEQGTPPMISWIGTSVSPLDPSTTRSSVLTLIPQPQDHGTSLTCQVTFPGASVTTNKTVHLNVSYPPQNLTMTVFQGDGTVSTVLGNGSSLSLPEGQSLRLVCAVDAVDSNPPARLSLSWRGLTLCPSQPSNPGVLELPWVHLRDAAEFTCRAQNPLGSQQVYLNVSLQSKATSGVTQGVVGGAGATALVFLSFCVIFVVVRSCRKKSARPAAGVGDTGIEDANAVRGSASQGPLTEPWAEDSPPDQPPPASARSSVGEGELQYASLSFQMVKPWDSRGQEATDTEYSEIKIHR
Protein translocase subunit SecA (Escherichia coli (strain K12)), sequence (P10408 whole entry): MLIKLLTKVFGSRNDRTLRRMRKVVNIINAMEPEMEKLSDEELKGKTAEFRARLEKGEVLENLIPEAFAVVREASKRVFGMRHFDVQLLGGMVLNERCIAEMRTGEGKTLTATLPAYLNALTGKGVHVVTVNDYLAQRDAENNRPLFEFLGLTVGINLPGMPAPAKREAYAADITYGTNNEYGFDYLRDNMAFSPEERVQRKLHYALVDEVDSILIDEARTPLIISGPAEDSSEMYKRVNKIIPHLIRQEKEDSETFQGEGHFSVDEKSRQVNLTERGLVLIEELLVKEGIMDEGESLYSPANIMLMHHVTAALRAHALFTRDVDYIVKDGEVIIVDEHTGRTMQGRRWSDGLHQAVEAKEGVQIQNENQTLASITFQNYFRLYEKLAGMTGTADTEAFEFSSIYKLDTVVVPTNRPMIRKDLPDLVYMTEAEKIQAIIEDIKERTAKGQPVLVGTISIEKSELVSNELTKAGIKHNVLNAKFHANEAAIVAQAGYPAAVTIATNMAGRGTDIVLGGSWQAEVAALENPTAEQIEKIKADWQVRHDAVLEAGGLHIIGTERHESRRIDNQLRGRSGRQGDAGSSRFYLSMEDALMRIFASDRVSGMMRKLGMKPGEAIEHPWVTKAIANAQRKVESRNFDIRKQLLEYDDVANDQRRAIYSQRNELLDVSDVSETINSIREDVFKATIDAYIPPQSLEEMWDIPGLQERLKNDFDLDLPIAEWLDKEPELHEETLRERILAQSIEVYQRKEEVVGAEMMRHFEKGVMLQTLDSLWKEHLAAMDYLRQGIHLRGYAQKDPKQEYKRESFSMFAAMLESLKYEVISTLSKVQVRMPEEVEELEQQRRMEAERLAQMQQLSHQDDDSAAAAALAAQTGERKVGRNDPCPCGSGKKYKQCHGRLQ
Chromo domain-containing protein 1 (Saccharomyces cerevisiae (strain ATCC 204508 / S288c) (Baker's yeast)), sequence (P32657 whole entry, the tested form may be a part): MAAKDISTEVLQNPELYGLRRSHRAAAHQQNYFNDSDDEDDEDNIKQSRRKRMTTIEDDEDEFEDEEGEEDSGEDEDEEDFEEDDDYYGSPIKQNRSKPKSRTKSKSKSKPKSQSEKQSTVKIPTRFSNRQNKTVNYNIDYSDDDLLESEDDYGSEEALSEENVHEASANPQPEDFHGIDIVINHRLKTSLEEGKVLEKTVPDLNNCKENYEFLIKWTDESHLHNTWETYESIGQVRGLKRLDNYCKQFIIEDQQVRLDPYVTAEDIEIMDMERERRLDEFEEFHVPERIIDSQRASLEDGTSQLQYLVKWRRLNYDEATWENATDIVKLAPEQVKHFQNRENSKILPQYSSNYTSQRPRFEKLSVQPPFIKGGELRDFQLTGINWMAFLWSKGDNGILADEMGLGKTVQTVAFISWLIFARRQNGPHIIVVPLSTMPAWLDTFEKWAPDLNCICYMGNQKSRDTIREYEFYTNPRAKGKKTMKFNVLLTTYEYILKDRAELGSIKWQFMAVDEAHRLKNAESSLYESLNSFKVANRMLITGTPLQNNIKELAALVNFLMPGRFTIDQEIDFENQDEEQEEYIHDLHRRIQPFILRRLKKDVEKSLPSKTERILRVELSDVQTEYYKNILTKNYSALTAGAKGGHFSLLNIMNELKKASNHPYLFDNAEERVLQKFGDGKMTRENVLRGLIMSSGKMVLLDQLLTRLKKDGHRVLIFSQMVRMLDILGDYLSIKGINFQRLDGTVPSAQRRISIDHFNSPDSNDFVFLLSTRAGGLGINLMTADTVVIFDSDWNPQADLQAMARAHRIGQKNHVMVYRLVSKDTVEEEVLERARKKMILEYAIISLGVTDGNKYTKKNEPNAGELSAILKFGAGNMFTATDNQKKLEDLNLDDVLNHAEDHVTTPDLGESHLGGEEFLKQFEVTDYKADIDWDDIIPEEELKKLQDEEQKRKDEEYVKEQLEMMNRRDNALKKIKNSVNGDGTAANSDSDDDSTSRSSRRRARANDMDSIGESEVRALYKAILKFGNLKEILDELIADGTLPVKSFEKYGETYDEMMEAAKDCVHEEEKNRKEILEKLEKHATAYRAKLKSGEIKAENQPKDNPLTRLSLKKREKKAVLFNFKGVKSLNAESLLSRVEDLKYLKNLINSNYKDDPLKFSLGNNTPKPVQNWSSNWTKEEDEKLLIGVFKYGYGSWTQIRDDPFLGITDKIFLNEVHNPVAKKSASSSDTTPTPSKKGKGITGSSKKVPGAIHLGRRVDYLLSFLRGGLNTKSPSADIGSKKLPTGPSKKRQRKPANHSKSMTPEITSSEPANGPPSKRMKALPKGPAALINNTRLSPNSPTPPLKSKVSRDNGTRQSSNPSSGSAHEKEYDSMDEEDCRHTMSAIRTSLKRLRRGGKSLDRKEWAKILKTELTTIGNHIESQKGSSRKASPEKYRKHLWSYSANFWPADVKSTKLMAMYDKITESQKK

Turning to `N#Cc1cc(NC(=O)c2ccsc2)ccc1N1CCC(O)CC1`, the Percent Effect is -2.1% in test [1]; 13.5% in [2]; -3.83% in test [3]; 18.9% in test [4]; 5.99% in the test on Trypanosoma cruzi; 12.9% in test [5]. Besides, the Percent Effect is 19.3% in test [6]; 27.8% in the test listed under Homo sapiens; 4.76% in [7]; 14.6% in test [8]; -1.54% in [9].

For the compound `NC(=O)c1ccc(N2CCCCC2)c(NC(=O)c2cc(Br)ccc2F)c1`, the Percent Effect in test [1] is -3.67%; in [2], 7.79%; in [3], 2.61%; in test [4] it was 8.24%; in the test with Trypanosoma cruzi, 0.295%; in test [5], -16.6%. Moreover, the Percent Effect in test [6] worked out at 14.8%; in the test filed under Homo sapiens, 1.93%; in [7] it was 4.3%; in [8] it was 6.17%; in test [9], 24.8%.

Take `CCOC(=O)NC(CNC(=O)c1ccccn1)CC(C)C` (centres undefined): the Percent Effect in [1] is -4.62%; in test [2] it was 5.41%; in test [3] it was 0.908%; in test [4], -3.92%; in the test with Trypanosoma cruzi it was -3.03%; in [5], 2.23%. Moreover, the Percent Effect in test [6] is 4.72%; in the test listed under Homo sapiens, -2.89%; in [7], 2.15%; in test [8] it was 8.64%; in test [9], -5.52%.

Take `COC(=O)c1sccc1NC(=O)C1CCCN1C(=O)c1ccco1` (centres undefined): the Percent Effect in test [1] is -0.782%; in test [2], -15.3%; in test [3], 13.2%; in [4] it was -14.9%; in the test with Trypanosoma cruzi, -8.84%; in [5] it was -3.53%. Also, the Percent Effect in [6] is 20.4%; in the test filed under Homo sapiens, 1.28%; in [7], -3.16%; in test [8] it was 2.56%; in [9], -2.51%.

Turning to `Nc1cc(CCCNC(=O)NC2CC2)nn1-c1ccccc1`, the Percent Effect in [1] was -3.6%; in test [2], 5.48%; in test [3], 1.41%; in test [4], -7.75%; in the test on Trypanosoma cruzi, -6.27%; in test [5] it was -6.82%. The Percent Effect is 14.7% in [6]; 3.12% in the test listed under Homo sapiens; 0% in [7]; 5% in test [8]; -2.26% in [9].

Turning to `COc1ccc(OC)c(-c2nc(CN(C)Cc3nncn3C)c(C)o2)c1`, the Percent Effect is -4.01% in test [1]; 11% in test [2]; 12% in test [3]; -0.646% in test [4]; -1.57% in the test with Trypanosoma cruzi; 0.909% in [5]. Also, the Percent Effect in test [6] is 13.7%; in the test listed under Homo sapiens, -0.225%; in [7], 7.53%; in test [8], 15%; in test [9] it was -5.1%.

For the compound `COc1ncccc1NC(=O)NCC1CCS(=O)(=O)C1` (centres undefined), the Percent Effect in test [1] was -2.59%; in [2] it was 20.8%; in test [3] it was -3.16%; in test [4], 6.78%; in the test with Trypanosoma cruzi, -0.936%; in test [5] it was -3.92%. The Percent Effect in test [6] is 4.22%; in the test listed under Homo sapiens, -12.2%; in [7], 5.83%; in test [8] it was 12.2%; in test [9], -8.21%.

Consider `CC(C)Cc1noc(CN2CCN(C(=O)c3ccco3)CC2)n1`, for which the Percent Effect is 1.31% in [1]; 2.74% in test [2]; 2.5% in test [3]; 1.08% in [4]; 3.17% in the test on Trypanosoma cruzi; 0% in test [5]. The Percent Effect in [6] is 8.99%; in the test filed under Homo sapiens, 5.51%; in [7] it was 5.21%; in test [8], 8.64%; in [9], -2.76%.

With `Cc1nn(C)c(C)c1C(C)NC(=O)Nc1cccnc1N1CCCC1` (centres undefined), the Percent Effect was -1.26% in test [1]; 2.7% in test [2]; -19.3% in test [3]; 6.12% in test [4]; -3.3% with Trypanosoma cruzi; 0% in test [5]. For the same compound, the Percent Effect in test [6] was 0.18%; in the test listed under Homo sapiens, 15%; in test [7], -0.493%; in test [8] it was 3.7%; in [9], -0.951%.
